# Reference: the supplement of paper PMC7765376
# Where a name gives a salt, the structure may show the parent alone. The full ranking holds about 1,500 compounds; the median of “Excess HSA synergy score (sum over dose matrix of excess over highest single agent)” is about 43, and the lowest 2% start at about -900. The entries come from a sample that favours the lowest values as a whole.
# Tested on: PEO-1
# Test: Excess HSA synergy score (sum over dose matrix of excess over highest single agent) (score (summed % response)); higher = less synergy / more antagonism (negative = synergy)
# Details: 72 h, read-out: viability/apoptosis luminescence (CellTiter-Glo or Caspase3-Glo / not stated per table)
# [1] = matrix design: 6x6, 5-fold dilutions (primary screen)
SMILES,Excess HSA synergy score [1],"Excess HSA synergy score (matrix design: 10x10, 9-step dilutions (confirmatory))"
C=CCNc1c(O)cc2c(O)c1C[C@@H](C)C[C@H](OC)[C@H](O)[C@@H](C)/C=C(\C)[C@H](OC(N)=O)[C@@H](OC)/C=C\C=C(/C)C(=O)N2 [Retaspimycin] + CC[C@H](NC(=O)[C@H](C)NC)C(=O)N1C[C@@H](O)C[C@H]1Cc1c(-c2[nH]c3cc(F)ccc3c2C[C@@H]2C[C@H](O)CN2C(=O)[C@H](CC)NC(=O)[C@H](C)NC)[nH]c2cc(F)ccc12 [Birinapant],-10.7,–
CCS(=O)(=O)N1CC(CC#N)(n2cc(-c3ncnc4[nH]ccc34)cn2)C1 [Baricitinib] + CC[C@H](NC(=O)[C@H](C)NC)C(=O)N1C[C@@H](O)C[C@H]1Cc1c(-c2[nH]c3cc(F)ccc3c2C[C@@H]2C[C@H](O)CN2C(=O)[C@H](CC)NC(=O)[C@H](C)NC)[nH]c2cc(F)ccc12 [Birinapant],48.3,–
COc1ccc(C(C)=O)c(O)c1 [Paeonol] + CC[C@H](NC(=O)[C@H](C)NC)C(=O)N1C[C@@H](O)C[C@H]1Cc1c(-c2[nH]c3cc(F)ccc3c2C[C@@H]2C[C@H](O)CN2C(=O)[C@H](CC)NC(=O)[C@H](C)NC)[nH]c2cc(F)ccc12 [Birinapant],176,–
NC(=O)c1ccc(N(C(N)=O)c2c(F)cccc2F)nc1-c1ccc(F)cc1F + CC[C@H](NC(=O)[C@H](C)NC)C(=O)N1C[C@@H](O)C[C@H]1Cc1c(-c2[nH]c3cc(F)ccc3c2C[C@@H]2C[C@H](O)CN2C(=O)[C@H](CC)NC(=O)[C@H](C)NC)[nH]c2cc(F)ccc12 [Birinapant],69.1,–
COc1cc([C@@H]2c3cc4c(cc3[C@@H](O[C@@H]3O[C@@H]5CO[C@@H](C)O[C@H]5[C@H](O)[C@H]3O)[C@H]3COC(=O)[C@H]23)OCO4)cc(OC)c1O [Etoposide] + CC[C@H](NC(=O)[C@H](C)NC)C(=O)N1C[C@@H](O)C[C@H]1Cc1c(-c2[nH]c3cc(F)ccc3c2C[C@@H]2C[C@H](O)CN2C(=O)[C@H](CC)NC(=O)[C@H](C)NC)[nH]c2cc(F)ccc12 [Birinapant],-89.6,–
CN(C)c1ccc(C(=C2C=CC(=[N+](C)C)C=C2)c2ccc(N(C)C)cc2)cc1 [Methylrosaniline chloride] + CC[C@H](NC(=O)[C@H](C)NC)C(=O)N1C[C@@H](O)C[C@H]1Cc1c(-c2[nH]c3cc(F)ccc3c2C[C@@H]2C[C@H](O)CN2C(=O)[C@H](CC)NC(=O)[C@H](C)NC)[nH]c2cc(F)ccc12 [Birinapant],-147,–
C[Se]CC[C@H](N)C(=O)O [L-selenomethionine] + CC[C@H](NC(=O)[C@H](C)NC)C(=O)N1C[C@@H](O)C[C@H]1Cc1c(-c2[nH]c3cc(F)ccc3c2C[C@@H]2C[C@H](O)CN2C(=O)[C@H](CC)NC(=O)[C@H](C)NC)[nH]c2cc(F)ccc12 [Birinapant],115,–
COc1cc([C@@H]2c3cc4c(cc3[C@@H](O[C@@H]3O[C@@H]5CO[C@@H](c6cccs6)O[C@H]5[C@H](O)[C@H]3O)[C@H]3COC(=O)[C@H]23)OCO4)cc(OC)c1O [Teniposide] + CC[C@H](NC(=O)[C@H](C)NC)C(=O)N1C[C@@H](O)C[C@H]1Cc1c(-c2[nH]c3cc(F)ccc3c2C[C@@H]2C[C@H](O)CN2C(=O)[C@H](CC)NC(=O)[C@H](C)NC)[nH]c2cc(F)ccc12 [Birinapant],-151,-1360
COc1ccc(C2=N[C@@H](c3ccc(Cl)cc3)[C@@H](c3ccc(Cl)cc3)N2C(=O)N2CCNC(=O)C2)c(OC(C)C)c1 [Nutlin-3] + CC[C@H](NC(=O)[C@H](C)NC)C(=O)N1C[C@@H](O)C[C@H]1Cc1c(-c2[nH]c3cc(F)ccc3c2C[C@@H]2C[C@H](O)CN2C(=O)[C@H](CC)NC(=O)[C@H](C)NC)[nH]c2cc(F)ccc12 [Birinapant],264,–
Cc1[nH]c(/C=C2\C(=O)Nc3ccccc32)c(C)c1CCC(=O)O [Orantinib] + CC[C@H](NC(=O)[C@H](C)NC)C(=O)N1C[C@@H](O)C[C@H]1Cc1c(-c2[nH]c3cc(F)ccc3c2C[C@@H]2C[C@H](O)CN2C(=O)[C@H](CC)NC(=O)[C@H](C)NC)[nH]c2cc(F)ccc12 [Birinapant],23.6,–
C[C@@]12C[C@@]3(O)O[C@@H](O1)[C@]1(COC(=O)c4ccccc4)[C@H]3C[C@@]12O[C@@H]1O[C@H](CO)[C@@H](O)[C@H](O)[C@H]1O [Paeoniflorin] + CC[C@H](NC(=O)[C@H](C)NC)C(=O)N1C[C@@H](O)C[C@H]1Cc1c(-c2[nH]c3cc(F)ccc3c2C[C@@H]2C[C@H](O)CN2C(=O)[C@H](CC)NC(=O)[C@H](C)NC)[nH]c2cc(F)ccc12 [Birinapant],211,–
Nc1cccc(-c2cc3c(Oc4cccc(O)c4)ncnc3[nH]2)c1 + CC[C@H](NC(=O)[C@H](C)NC)C(=O)N1C[C@@H](O)C[C@H]1Cc1c(-c2[nH]c3cc(F)ccc3c2C[C@@H]2C[C@H](O)CN2C(=O)[C@H](CC)NC(=O)[C@H](C)NC)[nH]c2cc(F)ccc12 [Birinapant],63.5,–
N#CC(c1ccnc(OCc2ccc(CN3CCOCC3)cc2)n1)c1nc2ccccc2s1 (centres undefined) + CC[C@H](NC(=O)[C@H](C)NC)C(=O)N1C[C@@H](O)C[C@H]1Cc1c(-c2[nH]c3cc(F)ccc3c2C[C@@H]2C[C@H](O)CN2C(=O)[C@H](CC)NC(=O)[C@H](C)NC)[nH]c2cc(F)ccc12 [Birinapant],104,–
Cc1cccc(Nc2nc(-c3ccncc3)cs2)c1 + CC[C@H](NC(=O)[C@H](C)NC)C(=O)N1C[C@@H](O)C[C@H]1Cc1c(-c2[nH]c3cc(F)ccc3c2C[C@@H]2C[C@H](O)CN2C(=O)[C@H](CC)NC(=O)[C@H](C)NC)[nH]c2cc(F)ccc12 [Birinapant],69.4,–
Cn1cnc(N)c2ncnc1-2 [3-Methyladenine] + CC[C@H](NC(=O)[C@H](C)NC)C(=O)N1C[C@@H](O)C[C@H]1Cc1c(-c2[nH]c3cc(F)ccc3c2C[C@@H]2C[C@H](O)CN2C(=O)[C@H](CC)NC(=O)[C@H](C)NC)[nH]c2cc(F)ccc12 [Birinapant],238,–
Cc1ccc(C(=O)N(CCCN)[C@@H](c2nc3cc(Cl)ccc3c(=O)n2Cc2ccccc2)C(C)C)cc1 [Ispinesib] + CC[C@H](NC(=O)[C@H](C)NC)C(=O)N1C[C@@H](O)C[C@H]1Cc1c(-c2[nH]c3cc(F)ccc3c2C[C@@H]2C[C@H](O)CN2C(=O)[C@H](CC)NC(=O)[C@H](C)NC)[nH]c2cc(F)ccc12 [Birinapant],-86.8,–
COC(=O)N[C@H](C(=O)N[C@@H](Cc1ccccc1)[C@@H](O)CN(Cc1ccc(-c2ccccn2)cc1)NC(=O)[C@@H](NC(=O)OC)C(C)(C)C)C(C)(C)C [Atazanavir sulfate] + CC[C@H](NC(=O)[C@H](C)NC)C(=O)N1C[C@@H](O)C[C@H]1Cc1c(-c2[nH]c3cc(F)ccc3c2C[C@@H]2C[C@H](O)CN2C(=O)[C@H](CC)NC(=O)[C@H](C)NC)[nH]c2cc(F)ccc12 [Birinapant],154,–
NC(=O)Nc1cc(-c2cccc(F)c2)sc1C(=O)N[C@H]1CCCNC1 + CC[C@H](NC(=O)[C@H](C)NC)C(=O)N1C[C@@H](O)C[C@H]1Cc1c(-c2[nH]c3cc(F)ccc3c2C[C@@H]2C[C@H](O)CN2C(=O)[C@H](CC)NC(=O)[C@H](C)NC)[nH]c2cc(F)ccc12 [Birinapant],119,–
Nc1nccc(-c2ccc3noc(-c4ccc(Cl)cc4)c3c2)n1 [Pim 1 Inhibitor 2] + CC[C@H](NC(=O)[C@H](C)NC)C(=O)N1C[C@@H](O)C[C@H]1Cc1c(-c2[nH]c3cc(F)ccc3c2C[C@@H]2C[C@H](O)CN2C(=O)[C@H](CC)NC(=O)[C@H](C)NC)[nH]c2cc(F)ccc12 [Birinapant],12.2,–
COc1ccc(C(=O)CC2(O)C(=O)Nc3c(Cl)ccc(Cl)c32)cc1 (centres undefined) + CC[C@H](NC(=O)[C@H](C)NC)C(=O)N1C[C@@H](O)C[C@H]1Cc1c(-c2[nH]c3cc(F)ccc3c2C[C@@H]2C[C@H](O)CN2C(=O)[C@H](CC)NC(=O)[C@H](C)NC)[nH]c2cc(F)ccc12 [Birinapant],27,–
CC(=O)O/N=C1/C(=C2/C(=O)Nc3cc(Br)ccc32)Nc2ccccc21 [6-Bromoindirubin-3'-acetoxime] + CC[C@H](NC(=O)[C@H](C)NC)C(=O)N1C[C@@H](O)C[C@H]1Cc1c(-c2[nH]c3cc(F)ccc3c2C[C@@H]2C[C@H](O)CN2C(=O)[C@H](CC)NC(=O)[C@H](C)NC)[nH]c2cc(F)ccc12 [Birinapant],131,–
CC(C)(C)[C@H](NC(=O)c1ccc(N)c(Cl)c1)C(=O)N1CCC[C@H]1C(=O)N[C@H](C#N)CC(=O)O + CC[C@H](NC(=O)[C@H](C)NC)C(=O)N1C[C@@H](O)C[C@H]1Cc1c(-c2[nH]c3cc(F)ccc3c2C[C@@H]2C[C@H](O)CN2C(=O)[C@H](CC)NC(=O)[C@H](C)NC)[nH]c2cc(F)ccc12 [Birinapant],307,–
COc1cc(F)c(C(C)C)cc1-c1ccc(C(F)(F)F)cc1CN1C(=O)O[C@H](c2cc(C(F)(F)F)cc(C(F)(F)F)c2)[C@@H]1C [Anacetrapib] + CC[C@H](NC(=O)[C@H](C)NC)C(=O)N1C[C@@H](O)C[C@H]1Cc1c(-c2[nH]c3cc(F)ccc3c2C[C@@H]2C[C@H](O)CN2C(=O)[C@H](CC)NC(=O)[C@H](C)NC)[nH]c2cc(F)ccc12 [Birinapant],-71.8,–
